The source of these data is PubChem BioAssay.

The nature of experiment [1]: P. berghei load reduction in hepatocytes – cell-based, HepG2, luciferase luminescence, HepG2 viability, primary screen (AID 624349; in the data active = parasite load remaining mostly below about 12%, no sharp cut-off; inactive = mostly above about 10%;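 also: 100% = mean of DMSO negative control wells on the same plate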). Conditions: P. berghei liver stage in HepG2, luciferase luminescence, concentration not given here; parasite load remaining: stronger effect = lower value; viability: measured here: HepG2 viability without parasites.
Experiment [2] is described as follows: Wnt pathway potentiators raising nuclear beta-catenin – imaging, WNT3A-conditioned medium, mouse C2C12, NPC library, primary screen (AID 1117326; in the data active = nuclear beta-catenin stimulation mostly above about 4.2%, no sharp cut-off; inactive = mostly below about 10%). Conditions: stronger effect = higher value.
Experiment [3] can be described thus: stimulators of insulin release from INS-1E, primary screen, cell-based, 5 mM glucose, NPC library (AID 1117329;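 active = compound raises insulin release from rat beta cells at 5 mM glucose, no numeric limit stated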). Conditions: rat INS-1E insulin secretion, at 10 µM, stronger effect = higher value.
Experiment [4] can be described thus: growth inhibition of GSK3B-pretreated HCT116 cells – cell-based, CellTiter-Glo, 0.2 to 20 µM (AID 1117336;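 active = compounds lowering colon cancer cell viability after pretreatment blocking the GSK3B kinase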). Conditions: HCT116 viability after GSK3B inhibitor, at 20 µM, stronger effect = higher value.
Experiment [5] can be described thus: inhibition of endothelial tube formation, primary screen, imaging, VEGF stimulated, CD31 staining, tube area, NPC library (AID 1117340;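 active = compound that reduces growth-factor-driven endothelial tube area in a mixed cell culture, no cutoff stated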). Conditions: VEGF-stimulated ADSC/ECFC co-culture, at 10 µM, stronger effect = higher value.
Experiment [6] can be described thus: GLP1 release stimulators, primary, NCI-H716, NPC library (AID 1117341;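 active = compound raises GLP1 secretion from the human gut endocrine cells, with no numeric limit stated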). Conditions: NCI-H716 cells, at 10 µM, stronger effect = higher value.
Experiment [7] is described as follows: HCT116 colon cancer cell growth inhibition, primary screen, CellTiter-Glo luminescence, NPC library (AID 1117342;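 active = compounds that lower survival of HCT116 colon cancer cells in the luminescence readout, no numeric limit stated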). Conditions: at 20 µM (top of the series). A general note: In ATP-based viability assays light output follows the ATP content of the culture.
Experiment [8] is described as follows: reduced SW480 viability measured with CellTiter-Glo, NPC library, primary (AID 1117343;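 active = compounds that lower viability of the colon cancer cells in the luminescence readout, with no numeric limit stated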). Particulars: CellTiter-Glo luminescence; at 20 µM (top of the series).
Experiment [9] in a line: NPC library primary testing for decreased DLD-1 cell viability via CellTiter-Glo (AID 1117346;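 active = compounds that lower survival of DLD-1 colon cancer cells in the luminescence readout, no cutoff given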). Conditions: DLD-1 viability, CellTiter-Glo luminescence; at 20 µM (top of the series).
Experiment [10] is described as follows: EMT-state selective cytotoxicity in co-culture – imaging, PC-3E GFP, TEM4-18 mCherry, primary screen (AID 1345086;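 active = compounds killing one labelled cell type while sparing the other, by normalised counts and ratio limits, not self-fluorescent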;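 also: cells exposed to compound for 72 h before imaging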;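 as to red/green cell ratio (normalised): normalised mesenchymal count divided by normalised epithelial count so high means epithelial killing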). Particulars: PC-3E GFP / TEM4-18 mCherry co-culture, imaging cell counts, at 1 µM.
Experiment [11] in a line: viability loss with induced miR-34 in A549 – imaging, A549 dox-inducible miR-34, nuclei and caspase counts, primary screen (AID 1347080). Conditions: A549 miR-34 inducible, Hoechst nuclei count, 48 h.
Experiment [12] concerns the target NAD(+) hydrolase SARM1 (Homo sapiens) (UniProt Q6SZW1). The experiment in a line: blocking NAD cleavage by SARM1 SAM-TIR – cell lysate, NAD-Glo luminescence (AID 1508614;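 active = compound whose remaining NAD level is above about 45 nM, limit read from the data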;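 also: higher remaining NAD means stronger inhibition of SARM1 NADase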). Particulars: SAM-TIR HEK293T lysate NADase, at 1 µM, stronger effect = higher value.
Experiment [13] is described as follows: MELAS cybrid and Rieske KO viability enhancers – cell-based, MELAS cybrids, Rieske KO mouse fibroblasts, CellTiter-Glo, primary screen (AID 1508586;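 active = mean z-score across replicates of 1.96 or higher in either the MELAS or the Rieske mutant cell line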;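 also: z relative to plate mean and SD of compound and empty wells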). Particulars: low glucose.
The nature of experiment [14]: galactose survival enhancers in mitochondrial complex I cybrids – cell-based, galactose medium, ATP luminescence, primary screen (AID 1645843;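 active = z-score of at least 1.8 in each of two replicates, scored against plate mean and spread of sample wells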;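 also: positive z means more ATP and so rescue of galactose-driven cybrid death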). Conditions: complex I mutant cybrid cells, 72 h, stronger effect = higher value.
A short description of experiment [15]: compounds altering circadian rhythm period length – cell-based, LOPAC library, luminescence reporter (AID 2774; call rule not given here;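 also: values are relative to mean of DMSO wells on each plate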). Conditions: circadian reporter cells, at 7 µM, actives lie on both sides.
Experiment [16] relates to Hepatitis C virus NS3 helicase. The experiment in a line: blockers of NS3h binding to ssDNA – biochemical, fluorescence polarization, LOPAC1280 library, primary screen (AID 687035; in the data active = inhibition above about 37%). Conditions: Purified HCV NS3 helicase, Cy5-dT15 ssDNA binding fluorescence polarization; stronger effect = higher value; concentration not given here. A general note: Polarisation of emitted light reports the rotation of a fluorescent probe.

Experiment [17] relates to Aerobactin synthetase IucA (Klebsiella pneumoniae, hypervirulent). The experiment in a line: biochemical IucA inhibition screen of LOPAC library by absorbance (AID 1346212; call rule not given here;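 also: 100% = no compound wells and 0% = no enzyme wells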). Particulars: IucA enzyme assay, absorbance (OD) readout; stronger effect = lower value;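 tested at 8 µM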.
Experiment [18] in a line: compounds altering viability of human ES cells (AID 493140; call rule not given here;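 also: cells exposed to compounds for four days before counting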). Conditions: human embryonic stem cell survival screen; stronger effect = higher value.
[19] abbreviates: measured here: relative caspase fold change +Dox/-Dox.
Setting [20] is: measured here: total cells with miR-34 induction, stronger effect = lower value.
Setting [21] is: measured here: total cells without miR-34 induction.

Values joined by “and” are separate entries in the source; they are usually repeats but may differ in a detail not shown here. Equal values may be shown once. Active and inactive are the calls of the source.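 The calls were made as follows, unless noted: active = compounds whose cell count with miR-34 switched on is under 0.7 times the count with it off; inactive = the rest.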

Chain of NAD(+) hydrolase SARM1 (Homo sapiens) (Q6SZW1 whole entry, looked up): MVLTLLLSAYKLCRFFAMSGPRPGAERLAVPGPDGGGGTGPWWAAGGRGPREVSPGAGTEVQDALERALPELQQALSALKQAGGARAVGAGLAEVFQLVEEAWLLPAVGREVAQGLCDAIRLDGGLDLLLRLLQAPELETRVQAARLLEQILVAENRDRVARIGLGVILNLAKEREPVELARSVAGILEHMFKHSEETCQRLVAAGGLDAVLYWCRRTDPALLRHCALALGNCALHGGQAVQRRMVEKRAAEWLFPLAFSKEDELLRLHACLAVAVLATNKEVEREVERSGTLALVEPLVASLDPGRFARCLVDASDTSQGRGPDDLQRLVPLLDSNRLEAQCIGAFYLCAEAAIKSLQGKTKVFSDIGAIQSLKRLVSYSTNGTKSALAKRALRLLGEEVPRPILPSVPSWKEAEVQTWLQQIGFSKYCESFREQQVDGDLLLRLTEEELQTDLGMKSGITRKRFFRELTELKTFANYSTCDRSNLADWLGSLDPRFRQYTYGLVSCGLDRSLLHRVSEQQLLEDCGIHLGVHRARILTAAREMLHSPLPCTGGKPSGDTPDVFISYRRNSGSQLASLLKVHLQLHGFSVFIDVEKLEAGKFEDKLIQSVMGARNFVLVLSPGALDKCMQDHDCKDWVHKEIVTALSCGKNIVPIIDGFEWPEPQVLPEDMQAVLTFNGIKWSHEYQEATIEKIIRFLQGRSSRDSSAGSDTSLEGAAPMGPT

Regarding `COP(=O)(OC)OC=C(Cl)Cl`, in experiment [1], the parasite load remaining is 43.6% (inactive). Also, in [1], the viability (in general, a read-out of living cells in per cent, often relative to untreated cells) amounted to 96%. Also, the nuclear beta-catenin stimulation is -0.5% (inactive) in experiment [2] (at 10 µM) and -1.3% in [2] (stimulation, at 2 µM). Moreover, the insulin secretion stimulation in [3] was -1.6% (inactive). The viability decrease in experiment [4] is 37% (inactive). The tube area decrease in [5] was -16.8% (inactive). The GLP1 secretion stimulation in experiment [6] is -1.2% (inactive). Moreover, the inhibition of viability in experiment [7] is -1.53% (inactive). Further, the viability decrease (inhibition) is 26.8% (inactive) in experiment [8] and -3.8% (inactive) in experiment [9]. In addition, the red/green cell ratio (normalised) in experiment [10] (actives lie on both sides, counts scaled to control wells, 1 = unselective) is 1.1 (inactive). The normalised cell number in experiment [10] (measured here: epithelial PC-3E GFP cell survival) amounted to 1.09; in [10] (measured here: mesenchymal TEM4-18 mCherry cell survival), 1.2. Further, the fold change in experiment [11] (stronger effect = lower value, cell number ratio, induced over uninduced) is 0.895 (inactive); in [11] (setting [19]) it was 1.25. The cell count in [11] (setting [20]) turned out to be 10900; in experiment [11] (setting [21]), 12200. Besides, the remaining NAD in experiment [12] is 10 nM (inactive).

Turning to `CC(C)NCC(O)c1ccc(N)c(C#N)c1` (stereo not drawn), the parasite load remaining in experiment [1] was 53.9% (inactive). Also, in experiment [1], the viability stood at 161%. Moreover, the nuclear beta-catenin stimulation in experiment [2] (at 10 µM) was -0.6% (inactive); in [2] (stimulation, at 2 µM), -0.3%. In [3], the insulin secretion stimulation was 2.6% (inactive). For the same compound, the viability decrease in experiment [4] is 25.9% (inactive). For the same compound, in [5], the tube area decrease is -6.6% (inactive). Also, the GLP1 secretion stimulation in experiment [6] is 8.5% (inactive). Also, the inhibition of viability in experiment [7] was 12.2% (inactive). Further, the viability decrease (inhibition) in [8] is 40% (inactive); in experiment [9] it was 9.6% (inactive). Besides, the fold change in experiment [11] (stronger effect = lower value) is 0.911 (inactive) and 0.954 (inactive) and 0.854 (inactive); in experiment [11] (setting [19]), 1.24 and 1.48 and 1.65. The cell count was 6050 and 9400 and 9430 in experiment [11] (setting [20]); 6640 and 9850 and 11000 in [11] (setting [21]). Besides, the z-score in experiment [13] (MELAS cybrid survival, CellTiter-Glo 48 h, stronger effect = higher value) was 0.636 (inactive); in experiment [13] (Rieske KO mouse fibroblast survival, CellTiter-Glo 72 h), 1.18; in experiment [14], 0.17 (inactive) and 0.505 (inactive).

On to `C#C[C@]1(O)C=C[C@H]2[C@@H]3CCC4=CC(=O)CC[C@@H]4[C@H]3CC[C@@]21CC`, for which the nuclear beta-catenin stimulation is 0.9% (inactive) in experiment [2] (at 10 µM) and -1% in experiment [2] (stimulation, at 2 µM). Further, in experiment [3], the insulin secretion stimulation was -0.7% (inactive). Moreover, the viability decrease in experiment [4] was 7.4% (inactive). The tube area decrease in [5] is -2.3% (inactive). For the same compound, the GLP1 secretion stimulation in experiment [6] is 3.4% (inactive). The inhibition of viability in [7] was 32.2% (inactive). The figures for the viability decrease (inhibition) in experiment [8] and in experiment [9] were -18.5% (inactive) and -11.8% (inactive), respectively.

On to `CCCN1CCC[C@@H]2Cc3nc(N)ncc3C[C@H]21`, for which, in [15], the period change was -0.24 h (inactive). Moreover, the inhibition (commonly the relative decrease from the control value, in per cent) in experiment [16] is -1% (inactive). The nuclear beta-catenin stimulation in [2] (at 10 µM) was 4.8% (inactive); in [2] (stimulation, at 2 µM), -0.2%. In addition, the insulin secretion stimulation in experiment [3] is -0.2% (inactive). Moreover, the viability decrease in experiment [4] was -24.3% (inactive). In addition, in [5], the tube area decrease was -0.4% (inactive). The GLP1 secretion stimulation in experiment [6] is -2.2% (inactive). In addition, the inhibition of viability in [7] is -3.2% (inactive). Further, the viability decrease (inhibition) in experiment [8] was -4.6% (inactive); in experiment [9] it was -14.6% (inactive). Besides, the remaining activity (in general, the signal under treatment as a percentage of the control signal) in experiment [17] was 118% (inactive). Besides, the fold change in experiment [11] (stronger effect = lower value) is 0.958 (inactive); in experiment [11] (setting [19]), 2.12. For the same compound, the figures for the cell count in [11] (setting [20]) and in experiment [11] (setting [21]) were 9790 and 10200, respectively. For the same compound, in experiment [14], the z-score was 0.925 (inactive).

With `CCCCc1ccc(C(=O)O)nc1`, the period change in [15] is -0.03 h (inactive). Moreover, the survival in experiment [18] was 6.17 (inactive). The parasite load remaining in experiment [1] was 113% (inactive) and 80.1% (inactive). Moreover, the viability in [1] was 102% and 74.9%. Besides, in [16], the inhibition is -3% (inactive). Besides, the nuclear beta-catenin stimulation in [2] (at 10 µM) was 0.7% (inactive); in experiment [2] (stimulation, at 2 µM) it was 2.6%. Also, in experiment [3], the insulin secretion stimulation is 0.5% (inactive). In addition, the viability decrease in experiment [4] is 9.1% (inactive). Moreover, the tube area decrease in experiment [5] was -19.3% (inactive). The GLP1 secretion stimulation in experiment [6] is -1.2% (inactive). Further, the inhibition of viability in experiment [7] was 25.9% (inactive). In addition, the viability decrease (inhibition) was 82.1% (active) in experiment [8] and 3.1% (inactive) in experiment [9]. Further, in experiment [17], the remaining activity is 102% (inactive). Further, the fold change in [11] (stronger effect = lower value) was 0.891 (inactive) and 0.841 (inactive); in [11] (setting [19]), 1.39 and 1.24. In addition, the cell count in experiment [11] (setting [20]) was 9790 and 8980; in [11] (setting [21]), 11000 and 10700. Moreover, the z-score in [14] was 0.395 (inactive).
